Test results reported in PubChem BioAssay AID1347142 (National Center for Advancing Translational Sciences (NCATS), 2019).
Records with an inconclusive call do not appear. Values without a mark were called inactive. Active and inactive are the calls of the source. Calls come from the whole dose curve; as a rule, active = well fitted inhibition curve with a large enough effect; inconclusive = small, poorly fitted or top-dose-only effect; inactive = no such curve, though single readings can be large or run the other way.

biological target: N-terminal Xaa-Pro-Lys N-methyltransferase 1 (Homo sapiens) (UniProt Q9BV86); assay: qHTS Assay for Inhibitors of N-terminal methyltransferase 1 (NTMT1): ThioGlo3 Assay Confirmatory Screen, Round 1.; details: NTMT1 SAHH-coupled ThioGlo3 fluorescence, 30 min; series mostly up to 56.8 µM; activity change, negative = inhibition: at the top concentration
Sequence (Q9BV86 whole entry, looked up): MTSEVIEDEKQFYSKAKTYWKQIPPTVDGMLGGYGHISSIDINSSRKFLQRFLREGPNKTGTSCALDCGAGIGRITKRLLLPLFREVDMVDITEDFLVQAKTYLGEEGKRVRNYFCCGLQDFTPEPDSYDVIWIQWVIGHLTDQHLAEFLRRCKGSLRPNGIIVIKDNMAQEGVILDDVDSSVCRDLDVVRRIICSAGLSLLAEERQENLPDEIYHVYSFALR
In short: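 Human NTMT1 at 125 nM was preincubated 1 min at room temperature with compounds at various concentrations or 1 uM RCC1-6 control. Substrate mix (100 uM SAM, 10 uM SAHH, 15 uM ThioGlo3) was added, and fluorescence (Ex 340/Em 450 nm) was read at start and after 30 min, normalized to background.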
Note: nearly all actives have a fitted effect of over 80% in size.
Potency is the fitted concentration of half-maximal effect.
Throughout, for activity change, negative = inhibition: 0% is about no effect.

Row | SMILES | Potency | activity change, negative = inhibition [%]
1 | Nc1ncnc2c1ncn2[C@@H]1O[C@H](CO)[C@@H](O)[C@H]1O | 1.08 µM (active) | 
2 | COc1cc2nc(N3CCN(C)CC3)nc(NCCCN(C)C)c2cc1OC | 27.1 µM (active) | 
3 | COc1cc2c(NC3CCN(C4CCCCC4)CC3)nc(N3CCCCCC3)nc2cc1OCCCN1CCCCC1 | 24.1 µM (active) | 
4 | COc1cc2c(NC3CCN(C(C)C)CC3)nc(N3CCCCC3)nc2cc1OCCCN1CCCCC1 | 21.5 µM (active) | 
5 | Nc1ncnc2c1ncn2[C@@H]1O[C@H](COP(=O)(O)OP(=O)(O)CP(=O)(O)O)[C@@H](O)[C@H]1O |  | 3.29
6 | COc1cc2c(NC3CCN(C)CC3)nc(N3CCN(C)CC3)nc2cc1OCCCN(C)C | 24.1 µM (active) | 
7 | Nc1nc(Nc2ccccc2)nc2c1ncn2[C@@H]1O[C@H](CO)C(O)[C@H]1O (stereo partly drawn) | 24.1 µM (active) | 
8 | Nc1nc(Cl)nc2c1ncn2[C@@H]1O[C@H](COP(=O)(O)OP(=O)(O)OP(=O)(O)O)C(O)[C@H]1O (stereo partly drawn) | 21.5 µM (active) | 
9 | COc1cc2c(NC3CCN(C(C)C)CC3)nc(N3CCCCC3)nc2cc1OCCCN1CCCC1 | 30.4 µM (active) | 
10 | C[C@@H](Cc1ccccc1)Nc1ncnc2c1ncn2[C@@H]1O[C@H](CO)[C@@H](O)[C@H]1O |  | -5.57
11 | CNc1nc2c(N)ncnc2n1[C@@H]1O[C@@H]2COP(=O)(O)O[C@H]2[C@H]1O |  | -22.3
12 | COc1cc2c(NC3CCN(C)CC3)nc(N3CCCN(C)CC3)nc2cc1OCCCN1CCCC1 | 27.1 µM (active) | 
13 | COc1cc2nc(N3CCCN(C)CC3)nc(NC3CCOCC3)c2cc1OC | 24.1 µM (active) | 
